Laboratory results as given in PubChem BioAssay AID2113 (National Center for Advancing Translational Sciences (NCATS), 2009).
Records with an inconclusive call do not appear. Entries that show only a call come without a potency. Activity calls are given as the source filed them. The call rests on the fitted dose curve; in most records, active means well fitted curve in either direction with a large enough effect; inconclusive means small, poorly fitted or top-dose-only effect; inactive means no such curve, though single readings can be large or run the other way.

Target: Lysosomal alpha-glucosidase (Homo sapiens) (UniProt P10253)
Test: Confirmation of Inhibitors and Activators of Human alpha-Glucosidase From Spleen Homogenate;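 on potency: fluorescence of 4-methylumbelliferone released from a fluorogenic glucopyranoside substrate at pH 5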
Conditions: alpha-glucosidase enzyme activity; series mostly up to 60.5 µM
Outline: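 Compounds titrated against spleen-homogenate alpha-glucosidase, pH 5.0, 1 mM 4-MU-glucoside substrate, 37 C for 40 min. Fluorescence after pH 10 stop, normalised to no-enzyme and enzyme controls; Hill-equation AC50.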
Potency means the concentration at half of the fitted maximal effect.

SMILES | Potency
O=S(=O)(c1ccc2ccccc2c1)N1CCOCC1 | inactive
Cc1ccc(S(=O)(=O)N2CCOCC2)cc1 | inactive
CCCCN1C[C@H](O)[C@@H](O)[C@H](O)[C@H]1CO | inactive
CCCN1CNc2c(c(=O)[nH]c(=S)n2CCc2ccc(C)c(C)c2)C1 | 20 µM (active)
CCSc1nc(=S)n(CC)c(C)c1C(C)=O | inactive
CN1c2ccccc2-c2nc3ccccc3n2C1c1ccccn1 (stereo unspecified) | 14.1 µM (active)
O=C(/C=C/c1ccc(O)c(O)c1)c1ccc(O[C@@H]2O[C@H](CO)[C@@H](O)[C@H](O)[C@H]2O)c(O)c1O | inactive
CCC1C(=O)NCCN1Cc1nc(-c2ccc(C)s2)oc1C (stereo unspecified) | inactive
O=C(Nc1nnc(-c2cccc(F)c2)s1)Nc1ccccc1F | inactive
CC(=O)c1ccc(N2CCN(S(=O)(=O)c3ccc4c(c3)CCC(=O)N4)CC2)cc1 | inactive
Cc1noc(C)c1S(=O)(=O)N(CC(=O)N1CCc2ccccc21)c1ccc(C(C)C)cc1 | inactive
CC(=O)c1ccc(N2CCN(S(=O)(=O)c3ccc4c(c3)CC(C)N4C(C)=O)CC2)cc1 (stereo unspecified) | inactive
O=C(Cc1ncc(C(F)(F)F)cc1Cl)NCCc1ccccc1 | inactive
CN(C)C=Nc1nc2ccccc2nc1N1CCCC1 | inactive
Cc1c(C#N)c(N)nc2c3c(sc12)NC(=O)CC3c1ccc(Cl)cc1 (stereo unspecified) | inactive
O=C(c1ccccc1)N1CCN(C(=O)N(c2ccccc2)c2ccccc2)CC1 | inactive
Cn1c(-c2ccco2)nc2cc3ccccc3cc21 | inactive
O=S(=O)(c1ccccc1)N1CCNCC1 | inactive

SMILES | Potency
COC(=O)CSc1ccc(C#N)c(SCC(=O)OC)c1 | inactive
Clc1ccc(Nc2ncnc3ccc(Br)cc23)cc1 | inactive
C[C@H]1OC(OC2C(O)[C@@H](O)C(OC3C(O)[C@@H](O)C(O)O[C@@H]3CO)O[C@@H]2CO)[C@H](O)C(O)C1N[C@H]1C=C(CO)[C@@H](O)[C@H](O)C1O (stereo partly specified) | inactive
O=C1Cc2cc(S(=O)(=O)N3CCN(c4ccc(CO)cc4)CC3)ccc2N1 | 25.9 µM [inhibitor] (active)
N#Cc1c(-c2ccc(F)cc2)cc(-c2cccnc2)nc1N | inactive
Cc1ccc2c(c1)c1ncnc(N3CCC4(CC3)OCCO4)c1n2C | inactive
COc1ccc(OC)c(/C=C/C(=O)N(C)CC(=O)Nc2ccc(C)cc2)c1 | inactive
O=C(O)c1c[nH]c2ccc(S(=O)(=O)N3CCOCC3)cc12 | inactive
C=C(C)CC(NCc1ccco1)c1ccc(OC)cc1 (stereo unspecified) | inactive
CCCN1CNc2c(c(=O)[nH]c(=S)n2CCc2ccc(OC)cc2)C1 | 14.1 µM (active)
CN1CCN(S(=O)(=O)c2ccccc2)CC1 | inactive
Cc1sc(-c2cc3ccccc3oc2=O)nc1-c1ccc(Cl)cc1 | inactive
COc1cccc2cc(-c3nc4c(s3)CCc3ccccc3-4)c(=O)oc12 | inactive
O=c1oc2ccccc2cc1-c1csc(Cc2nc3c(s2)CCCC3)n1 | inactive
COc1ccc(S(=O)(=O)N2CCOCC2)cc1 | inactive
CCCN1CNc2c(c(=O)[nH]c(=S)n2CCc2cccc(OC)c2OC)C1 | 15.8 µM (active)
CCCN1CNc2c(c(=O)[nH]c(=S)n2-c2ccc(Cl)cc2)C1 | inactive
CCc1ccc(N=CC23c4ccccc4C(c4ccccc42)C2C(=O)N(c4ccc(OC)cc4)C(=O)C23)cc1 (stereo unspecified) | inactive
